Screening results: PubChem BioAssay, National Center for Advancing Translational Sciences (NCATS)
Shown are actives, neighbours in structure and some others; about 3% of the full set was active somewhere.
IP6K1 inh: blocks human inositol hexakisphosphate kinase 1 | Q92551 | IP6K1 kinase, ADP-Glo luminescence, 2 h; stronger effect = lower value | activity change, % (series mostly up to about 58 µM) | 0.81% of 140,000 active | AID 1645851; in the data active = activity change below about -25%; also: % is scaled to controls: 0 for no effect and ±100 for the full control effect
Target sequence (Q92551 whole entry, looked up): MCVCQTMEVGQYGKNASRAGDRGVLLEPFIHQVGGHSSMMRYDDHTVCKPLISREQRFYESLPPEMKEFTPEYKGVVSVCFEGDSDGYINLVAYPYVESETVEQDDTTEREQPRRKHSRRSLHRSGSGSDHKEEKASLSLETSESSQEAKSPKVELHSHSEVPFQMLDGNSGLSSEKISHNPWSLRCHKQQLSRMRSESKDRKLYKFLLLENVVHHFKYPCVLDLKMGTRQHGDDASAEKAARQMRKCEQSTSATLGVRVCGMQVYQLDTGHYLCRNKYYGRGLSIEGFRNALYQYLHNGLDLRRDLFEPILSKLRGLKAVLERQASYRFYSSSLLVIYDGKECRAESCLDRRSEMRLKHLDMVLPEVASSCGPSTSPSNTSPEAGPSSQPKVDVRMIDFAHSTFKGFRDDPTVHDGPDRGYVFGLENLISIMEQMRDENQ
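ADP-Glo luminescence measures ADP made by human IP6K1 during a 2 h RT reaction with ATP/IP6 (mix at 1.3 mM/130 uM); top library doses 57.5 and 19.1 uM final.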
SNCA expr inhib: inhibitors of alpha-synuclein (SNCA) gene expression; HEK-293 SNCA-luciferase knock-in, luminescence, 24 h; Potency, µM (titrated, usually from 57.2 µM), inactives show at the top dose activity change, negative = inhibition, hits mostly inhibitors; 0.17% of 140,000 active;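 also: potency is read from the fitted curve at half-maximal effect; plate controls were DMSO cells for no effect and cell-free wells for full effect; nearly all actives have a fitted effect of over 45% in size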
HEK293 viab: cell viability loss counter-screen. HEK-293-SNCA-luc viability, GF-AFC fluorescence, 24 h. Potency, µM (top dose mostly 57.1 µM), inactives show at the top dose activity change, negative = cytotoxicity, most hits filed as cytotoxic. 0.12% of 150,000 active. AID 1671193;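 also: potency is read from the fitted curve at half-maximal effect; 0% = DMSO-treated cells and -100% = medium-only wells without cells; nearly all actives have a fitted effect of over 30% in size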
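Cytotoxicity counterscreen: after 24 h compound treatment of genome-edited SNCA-luciferase HEK-293 cells, live-cell protease substrate GF-AFC read by fluorescence after 30 min; activity scaled between DMSO (0%) and medium-only (-100%), curves Hill-fitted.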
KDM5B inhibitor: inhibitors of human KDM5B histone demethylase. Q9UGL1. KDM5B demethylase, FDH-coupled NADH fluorescence (FDH is formaldehyde dehydrogenase). Potency, µM (titrated, usually from 57.7 µM), actives largely listed as inhibitors. 2.6% of 220,000 active; also: potency is read from the fitted curve at half-maximal effect; 0% is about no effect; nearly all actives have a fitted effect of over 70% in size
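Inhibition is measured as reduced NADH fluorescence generation from FDH coupling to formaldehyde release. Truncated KDM5BΔAP at 200 nM final acts on H3K4me3 peptide (12.5 µM in substrate mix) in pH 7.5 HEPES buffer with Tween-20, 30 min, room temperature.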
* hit, by the source's call; i = inactive; ? = inconclusive; · = no result shown; ! = not active in a repeat; [ ] = remark or other dose. Unless noted, calls follow the shape of the dose curve; as a rule, active = well fitted curve in the direction sought with a large enough effect; inconclusive = small, poorly fitted or top-dose-only effect, or another doubt; inactive = no such curve, though single readings can be large; an effect the other way counts as inactive or inconclusive.

SMILES	IP6K1 inh	SNCA expr inhib	HEK293 viab	KDM5B inhibitor
Cc1ccc(C2C(C#N)=C(N)Oc3cc(C)n(C)c(=O)c32)s1 (stereo not drawn)	·	·	·	i
CN1C(=O)c2cccn2CC1CNC(=O)C1(S(=O)(=O)c2ccc(Cl)cc2)CC1 (stereo not drawn)	-1	-7%	-5%	i
COc1ncccc1-c1nccc2c(=O)cc(-c3cccnc3)oc12	-12	53%[87.6 µM]	-11%[87.6 µM]	35µM*
COC(=O)[C@@H]1Cc2c([nH]c3ccccc23)[C@H]2C[C@@H](NCCCn3ccnc3)C[C@@H](c3ccc(F)cc3)N21	-13	-2%	-25%	13µM*
COCC1N(Cc2ccc(Oc3ccccc3)cc2)C2CCC1(O)CC2 (stereo not drawn)	27	·	·	·
CCCOc1c(Cl)cc(C(=O)NCC2CCCO2)cc1OCC (stereo not drawn)	·	·	·	i
CC(=O)N1CCN(C(=O)C2CCCN(c3nc4ncccc4o3)C2)CC1 (stereo not drawn)	-8	10%[87.6 µM]	-7%[87.6 µM]	?
CCCc1noc(-c2cccn3c(CNC(=O)c4cc(C)ccc4C)nnc23)n1	3	-3%	3%	28µM*
O=C(N[C@@H]1C[C@H](Cn2cc(CN3CCS(=O)(=O)CC3)nn2)[C@@H](O)[C@H]1O)c1cncnc1	8	-13%	-2%	14µM*
O=C(Nc1ccc(F)c(F)c1F)C12CC3CC(CC(Cl)(C3)C1)C2	·	·	·	i
O=C(Nc1ccc(Cn2cncn2)cc1)c1csc(NC2CCCC2)n1	·	·	·	i
COc1cccc(-c2ccc(C(=O)NCCNC(=O)c3ccccc3F)cc2)c1	18	·	·	·
O=C(NCc1nnc2n1C(C(=O)O)CC2)c1ccc(F)cc1 (stereo not drawn)	4	2%	1%	45µM*
O=C(NCCc1ccccc1)c1ccc2nccn2c1	17	92%[87.6 µM]	0%[87.6 µM]	·
O=C(N[C@H]1C[C@H]2C(=O)NC[C@@H](CCC(=O)N3CCN(c4ccccn4)CC3)N2C1)c1ccccc1	0	7%	8%	25µM*
COc1ccccc1N1CCN(C(=O)c2c3c(nc4ccccc24)C(=O)N(C2CCCCC2)C3)CC1	0	18%	-8%	i
COCCNc1nc(NCc2ccccc2OC)c2cnn(C)c2n1	-10	7%	5%	?
Cc1ccc(S(=O)(=O)N2CCc3nc4cc[nH]n4c(=O)c3C2)cc1C	6	-3%	3%	25µM*
COc1cccc(-c2cc(-c3cccnc3)c3cncn3c2)c1OC	3	12%[87.6 µM]	4%[87.6 µM]	35µM*
N#Cc1cccc(-c2cn3c(n2)N(C(=O)c2ccccc2F)CCC3)c1	5	4%	-7%	20µM*
Cc1nc(C)n(CCCNc2nccc(-c3ccccn3)n2)n1	0	-24%	4%	22µM*
COc1ccc(-c2nc(C)nc3c2CCN(Cc2cc(C)on2)CC3)cc1	-6	2%	5%	20µM*
CC(C)c1ccc(S(=O)(=O)N2CCCC2Cc2noc(Cc3ccccc3)n2)cc1 (stereo not drawn)	11	?	-13%	·
CN1CCN(c2ccc(-c3cn(C)c(=O)n4cc(COc5ccnn5C)nc34)cn2)CC1	-15	-2%[87.6 µM]	3%[87.6 µM]	40µM*
O=C(NC1CC(c2nnc(CO)n2C2CC2)C1)c1csc(-c2ccccc2)n1 (stereo not drawn)	-4	?	-3%	i
SMILES	IP6K1 inh	SNCA expr inhib	HEK293 viab	KDM5B inhibitor
CCCN1CCN(C(=O)C2CCc3ncc(-c4ccsc4)n3C2)CC1 (stereo not drawn)	8	-19%	3%	?
Nc1nc(C2CC(NC(=O)c3csc4c3CCCC4)C2)cc(=O)[nH]1 (stereo not drawn)	33	9%	1%	i
Cc1noc(C)c1-c1cc(-c2cccc(F)c2)cn2cncc12	-8	16%[87.6 µM]	-17%[87.6 µM]	?
CC(=O)Nc1cccc(-c2ccc3c(n2)CN(Cc2ccccc2C)C(=O)CO3)c1	-9	-15%[87.6 µM]	?	i
O=C(NCc1ccccc1F)c1ccc2c(c1)CN(Cc1ccncc1F)CCO2	19	7%	-13%	·
CC(C)NC(=O)c1ccnc(-c2ccccc2S(=O)(=O)NC(C)(C)C)c1	-2	-3%	-22%	i
COc1ccc(-c2cc3nc4c(c(=O)n3[nH]2)CN(C(=O)c2cc(CN3CCOCC3)on2)CC4)cc1	5	?	-5%	8.9µM*
CN(C)C[C@@H]1CN(c2ccccn2)C[C@H]1NC(=O)CC1=CCCCC1	-3	1%	-9%	32µM*
COc1cc(F)cc(-c2cccc(CCOc3cnc4c(ccn4CC(=O)O)c3)c2)c1	-10	-11%[87.6 µM]	-1%[87.6 µM]	32µM*
O=C(c1ccc(Nc2nccc(-c3cc4ccccc4s3)n2)cc1)N1CCC(N2CCCC2)CC1	-1	?	30µM*!	·
COc1ccc(C(=O)Nc2ccc(Br)cc2C)cc1Cl	·	·	·	i
Fc1cccc(Cc2noc(-c3nc(-c4ccc5c(c4)OCO5)no3)n2)c1	-2	21%	6%	25µM*
CC(C)[C@H](CO)Nc1nc(Nc2cccc(Cl)c2)c2ncn(C(C)C)c2n1	·	5%	24µM*	·
Cc1n[nH]c(C)c1C(N)C(=O)N1CCN(c2ccc3nccn3n2)CC1 (stereo not drawn)	-4	-15%	12%	28µM*
COc1nccnc1NC1CCN(C(=O)c2ccccc2C)CC1	-4	-17%	-6%	28µM*
COc1ccc(Nc2c(-c3cccc(O)c3)nc3cnccn23)cc1	-7	8%	-10%	i
COc1cccc(-c2ccnc3c(-c4ccccc4)c(C)nn23)c1	4	55%	-10%	i
CCCc1ccc(S(=O)(=O)N2CCc3nc4cc[nH]n4c(=O)c3C2)cc1	0	?	0%	14µM*
Cc1nc(C2CC(NC(=O)c3cnc(N)nc3C(F)(F)F)C2)cc(=O)[nH]1 (stereo not drawn)	9	-3%	0%	28µM*
Cc1ccc(NC(=O)c2cc3n(n2)CC(c2ccc4c(c2)OCO4)OC3)cc1F (stereo not drawn)	0	-7%	-8%	22µM*
NC(=O)C(Sc1ncc(C(F)(F)F)cc1Cl)c1ccc(F)cc1 (stereo not drawn)	·	·	·	i
Cc1cn2nc(C(=O)NCc3cccc(C(F)(F)F)c3)cc2c(N2CCSCC2)n1	6	3%	1%	28µM*
Cc1ccc(NC(=O)C2CC(=O)N(c3n[nH]c4cccc(F)c34)C2)cc1C (stereo not drawn)	-15	-15%	1%	18µM*
Cc1cc(C)nc(CNC(=O)c2ccc3nc(-c4ccc(F)cc4)cn3c2)n1	2	20%	11%	28µM*
CSc1ccc(C(C)NC(=O)c2ccccc2F)cc1 (stereo not drawn)	·	·	·	i
CN(C)C(=O)N1CCCN(c2nc3ncccc3o2)CC1	5	5%[87.6 µM]	-10%[87.6 µM]	28µM*
CC1(C(=O)Nc2ccccc2)CCc2cnc(N3CCOCC3)nc21 (stereo not drawn)	4	-3%[87.6 µM]	14%[87.6 µM]	35µM*
COc1nccnc1NC1CCN(C(=O)c2cnccn2)CC1	1	2%	-4%	?
